Holding throughout (parameters): scale not given: direction of the effect not stated beside the values
Experiment [1] addresses Protein translocase subunit SecA (Escherichia coli (strain K12)) (UniProt P10408). The experiment in a line: Assay to Identify E. coli SecA ATPase Inhibitors. Format: functional. Conditions: 30 µM.
In experiment [2] the target is T1, Ubiquitin-activating enzyme e1, putative (Leishmania donovani (strain BPK282A1)) (UniProt E9BSI1).
T1 sequence (whole entry): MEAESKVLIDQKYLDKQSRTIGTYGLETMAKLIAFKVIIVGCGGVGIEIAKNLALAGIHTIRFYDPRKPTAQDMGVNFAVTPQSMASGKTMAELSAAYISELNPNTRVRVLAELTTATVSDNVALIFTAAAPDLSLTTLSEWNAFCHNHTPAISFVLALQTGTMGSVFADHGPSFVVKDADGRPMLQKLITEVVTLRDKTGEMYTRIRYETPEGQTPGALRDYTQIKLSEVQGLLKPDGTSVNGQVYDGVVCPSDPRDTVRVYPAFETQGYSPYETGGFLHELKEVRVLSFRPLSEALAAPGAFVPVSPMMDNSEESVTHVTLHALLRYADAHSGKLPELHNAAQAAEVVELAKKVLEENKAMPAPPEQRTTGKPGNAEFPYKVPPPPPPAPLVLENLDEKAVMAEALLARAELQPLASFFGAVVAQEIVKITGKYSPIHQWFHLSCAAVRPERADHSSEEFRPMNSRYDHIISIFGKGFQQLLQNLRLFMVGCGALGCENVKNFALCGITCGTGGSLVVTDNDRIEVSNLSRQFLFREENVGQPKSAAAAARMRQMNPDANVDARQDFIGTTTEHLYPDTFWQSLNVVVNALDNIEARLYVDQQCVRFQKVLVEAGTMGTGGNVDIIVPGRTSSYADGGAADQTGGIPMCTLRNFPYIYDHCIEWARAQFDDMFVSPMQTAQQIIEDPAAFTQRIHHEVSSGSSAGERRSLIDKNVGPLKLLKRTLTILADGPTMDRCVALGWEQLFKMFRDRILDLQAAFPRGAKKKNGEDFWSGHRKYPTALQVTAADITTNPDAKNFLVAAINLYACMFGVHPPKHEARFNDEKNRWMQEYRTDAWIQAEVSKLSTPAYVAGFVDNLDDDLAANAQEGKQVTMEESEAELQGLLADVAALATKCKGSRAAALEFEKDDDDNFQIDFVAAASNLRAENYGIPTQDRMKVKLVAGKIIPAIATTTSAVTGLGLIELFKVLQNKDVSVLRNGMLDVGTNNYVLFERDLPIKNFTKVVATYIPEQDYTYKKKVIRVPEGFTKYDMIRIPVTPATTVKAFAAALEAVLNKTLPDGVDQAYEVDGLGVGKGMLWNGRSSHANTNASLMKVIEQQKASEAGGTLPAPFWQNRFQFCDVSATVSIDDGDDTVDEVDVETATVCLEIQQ
In words: Leishmania donovani Ubiquitin Activating Enzyme (LdE1). Format: functional. Conditions: 30 µM.

For experiment [3], the target named is AMP-activated protein kinase, AMPK (Homo sapiens) (UniProt P54646+O43741+P54619+Q9UGJ0+Q9Y478+Q13131+Q9UGI9). In words: AMP-dependent Kinase enzyme assay. An in vitro enzyme assay that detects ADP turnover that is directly proportional to AMPK activity. This uses naive AMPK that is activated during the assay with MK-8722. As to conditions: 30 µM. Format: functional.

Experiment [4] concerns the target Sialic acid-binding Ig-like lectin 9 (Homo sapiens) (UniProt Q9Y336). The experiment in a line: Hs-Siglec9 ALPHAscreen SOP 20170721. As to conditions: 10 µM. Background: Alpha assays give light when donor and acceptor beads are brought close together.
Experiment [5] concerns Trypanosoma cruzi. The experiment in a line: Trypanosoma cruzi phosphomannomutase and mannose-1-phosphate guanylyltransferase assay. Format: functional. Conditions: 10 µM.
The target of experiment [6] is T2, Arginase-2, mitochondrial (Homo sapiens) (UniProt P78540).
T2 sequence (whole entry): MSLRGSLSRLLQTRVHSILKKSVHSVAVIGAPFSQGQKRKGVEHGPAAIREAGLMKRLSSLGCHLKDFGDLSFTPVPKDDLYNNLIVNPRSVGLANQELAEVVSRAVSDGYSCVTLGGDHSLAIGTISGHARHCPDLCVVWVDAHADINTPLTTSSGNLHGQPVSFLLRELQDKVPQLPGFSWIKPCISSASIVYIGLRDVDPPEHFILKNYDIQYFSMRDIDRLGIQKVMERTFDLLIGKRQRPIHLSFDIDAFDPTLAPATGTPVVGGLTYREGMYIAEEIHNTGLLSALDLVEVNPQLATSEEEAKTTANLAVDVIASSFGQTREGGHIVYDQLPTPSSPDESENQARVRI
In words: in vitro enzyme assay to detect the production of urea directly proportional to the activity of Arginase II. Further: in the data most compounds retested in dose-response had high values. It is filed as functional. Conditions: 33.3 µM.

Experiment [7] has as its target T3, Proteasome subunit beta (Trypanosoma cruzi) (UniProt O96673).
T3 sequence (whole entry): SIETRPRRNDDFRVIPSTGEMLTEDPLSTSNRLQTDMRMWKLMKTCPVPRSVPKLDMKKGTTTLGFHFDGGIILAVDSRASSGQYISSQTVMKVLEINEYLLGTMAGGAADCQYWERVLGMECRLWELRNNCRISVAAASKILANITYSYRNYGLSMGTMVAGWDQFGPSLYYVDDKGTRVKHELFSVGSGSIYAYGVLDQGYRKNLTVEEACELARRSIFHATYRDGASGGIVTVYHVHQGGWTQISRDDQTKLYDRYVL
The experiment in a line: Trypanosoma cruzi proteasome chymotrypsin-like activity (TcProtChymo) assay. Further: in the data most compounds retested in dose-response had high values. It is filed as functional. Conditions: 9.37 µM.

The species named for experiment [8] is Homo sapiens. In words: To identify inhibition of the IFN signalling (Jak-Stat) pathway via expression of an eGFP reporter gene under the control of an IFN-stimulated response element (ISRE) containing MxA promoter. Format: functional. As to conditions: 30 µM. In general terms: In a reporter assay the amount or activity of a reporter protein is the signal.

For experiment [9], the target named is T4, Tyrosyl-tRNA synthetase, putative (Trypanosoma cruzi (strain CL Brener)) (UniProt Q4DSP6).
T4 sequence (whole entry): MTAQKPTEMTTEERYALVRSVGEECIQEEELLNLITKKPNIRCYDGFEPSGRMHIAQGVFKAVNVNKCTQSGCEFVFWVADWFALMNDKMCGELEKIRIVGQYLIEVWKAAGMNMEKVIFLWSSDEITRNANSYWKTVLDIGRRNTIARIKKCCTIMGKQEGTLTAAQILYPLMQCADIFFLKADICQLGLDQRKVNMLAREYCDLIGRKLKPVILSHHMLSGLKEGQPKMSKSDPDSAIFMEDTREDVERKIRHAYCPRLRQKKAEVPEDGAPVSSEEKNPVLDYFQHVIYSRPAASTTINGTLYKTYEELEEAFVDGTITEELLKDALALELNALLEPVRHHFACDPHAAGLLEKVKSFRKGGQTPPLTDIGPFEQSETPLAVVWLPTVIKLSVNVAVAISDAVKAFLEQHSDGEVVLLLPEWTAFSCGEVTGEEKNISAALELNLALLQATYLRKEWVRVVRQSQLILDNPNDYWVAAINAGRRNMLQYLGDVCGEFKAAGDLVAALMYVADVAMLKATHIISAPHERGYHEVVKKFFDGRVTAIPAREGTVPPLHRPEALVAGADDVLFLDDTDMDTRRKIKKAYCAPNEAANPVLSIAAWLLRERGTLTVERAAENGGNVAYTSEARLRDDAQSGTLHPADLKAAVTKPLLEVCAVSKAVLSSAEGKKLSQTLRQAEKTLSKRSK
In words: Trypanosoma cruzi tyrosyl tRNA synthetase (TcYRS) _High Tyrosine SOP. Further: in the data most compounds retested in dose-response had high values. Conditions: 30 µM. Format: functional.

Experiment [10] deals with T4, Tyrosyl-tRNA synthetase, putative (Trypanosoma cruzi (strain CL Brener)). In words: Trypanosoma cruzi tyrosyl tRNA synthetase (TcYRS) SOP. Format: functional. As to conditions: 30 µM.
The target of experiment [11] is Chromo domain-containing protein 1 (Saccharomyces cerevisiae (strain ATCC 204508 / S288c) (Baker's yeast)) (UniProt P32657). In words: ScCHD-1 Enzyme Inhibition Assay. Further: in the data most compounds retested in dose-response had high values. It is filed as functional. As to conditions: 30 µM.
Chromo domain-containing protein 1 (Saccharomyces cerevisiae (strain ATCC 204508 / S288c) (Baker's yeast)), sequence (P32657 whole entry, the tested form may be a part): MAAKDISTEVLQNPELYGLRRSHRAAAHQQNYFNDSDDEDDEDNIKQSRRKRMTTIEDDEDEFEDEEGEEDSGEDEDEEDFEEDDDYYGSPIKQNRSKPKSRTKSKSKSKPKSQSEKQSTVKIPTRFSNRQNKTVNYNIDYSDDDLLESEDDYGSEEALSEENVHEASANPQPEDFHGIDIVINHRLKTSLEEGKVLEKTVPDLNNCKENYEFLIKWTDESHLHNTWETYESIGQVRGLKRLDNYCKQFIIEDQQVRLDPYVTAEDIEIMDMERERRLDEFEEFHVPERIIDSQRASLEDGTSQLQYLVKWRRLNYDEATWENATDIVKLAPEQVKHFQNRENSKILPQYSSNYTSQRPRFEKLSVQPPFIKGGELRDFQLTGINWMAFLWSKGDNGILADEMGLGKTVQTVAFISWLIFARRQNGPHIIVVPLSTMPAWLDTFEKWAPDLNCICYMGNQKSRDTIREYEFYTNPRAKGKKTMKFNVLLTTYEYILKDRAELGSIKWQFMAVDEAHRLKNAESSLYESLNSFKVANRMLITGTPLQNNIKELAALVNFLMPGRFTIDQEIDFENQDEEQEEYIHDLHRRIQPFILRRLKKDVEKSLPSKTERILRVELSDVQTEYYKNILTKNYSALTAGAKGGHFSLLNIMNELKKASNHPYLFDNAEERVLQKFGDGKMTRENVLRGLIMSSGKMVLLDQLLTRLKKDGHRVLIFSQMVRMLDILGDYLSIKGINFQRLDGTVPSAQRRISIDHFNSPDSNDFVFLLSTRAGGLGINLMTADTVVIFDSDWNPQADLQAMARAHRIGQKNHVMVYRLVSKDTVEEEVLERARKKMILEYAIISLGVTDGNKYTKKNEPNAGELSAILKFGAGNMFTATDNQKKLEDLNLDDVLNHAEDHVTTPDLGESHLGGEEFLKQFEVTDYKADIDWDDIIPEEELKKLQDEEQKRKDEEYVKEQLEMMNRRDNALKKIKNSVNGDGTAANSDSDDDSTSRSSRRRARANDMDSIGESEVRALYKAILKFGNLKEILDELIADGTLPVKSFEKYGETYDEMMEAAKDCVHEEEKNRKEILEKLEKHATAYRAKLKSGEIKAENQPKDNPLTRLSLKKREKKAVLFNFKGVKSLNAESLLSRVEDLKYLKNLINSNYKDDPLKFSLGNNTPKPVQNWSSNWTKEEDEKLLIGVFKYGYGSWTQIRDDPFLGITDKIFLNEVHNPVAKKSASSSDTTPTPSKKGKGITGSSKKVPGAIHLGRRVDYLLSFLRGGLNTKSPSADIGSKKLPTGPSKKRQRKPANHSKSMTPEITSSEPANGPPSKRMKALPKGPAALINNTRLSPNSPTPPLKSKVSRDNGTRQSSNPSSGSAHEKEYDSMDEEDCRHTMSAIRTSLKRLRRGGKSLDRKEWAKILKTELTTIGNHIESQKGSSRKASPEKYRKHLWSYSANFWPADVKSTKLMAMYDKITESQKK

For some of these results: Results with a measured potency or affinity are listed apart.

Sialic acid-binding Ig-like lectin 9 (Homo sapiens), sequence (Q9Y336 whole entry): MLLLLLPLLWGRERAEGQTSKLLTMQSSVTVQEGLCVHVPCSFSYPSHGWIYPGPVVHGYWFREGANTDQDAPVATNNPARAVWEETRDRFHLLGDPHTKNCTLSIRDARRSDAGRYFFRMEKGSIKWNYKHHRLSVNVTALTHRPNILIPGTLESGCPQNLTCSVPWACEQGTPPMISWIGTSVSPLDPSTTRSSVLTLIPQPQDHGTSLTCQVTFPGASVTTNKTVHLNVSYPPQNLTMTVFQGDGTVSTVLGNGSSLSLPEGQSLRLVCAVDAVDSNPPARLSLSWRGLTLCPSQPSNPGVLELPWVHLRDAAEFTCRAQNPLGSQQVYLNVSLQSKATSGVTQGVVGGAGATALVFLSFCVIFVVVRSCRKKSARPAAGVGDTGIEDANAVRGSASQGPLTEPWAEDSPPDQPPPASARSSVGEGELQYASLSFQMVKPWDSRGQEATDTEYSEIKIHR
Protein translocase subunit SecA (Escherichia coli (strain K12)), sequence (P10408 whole entry): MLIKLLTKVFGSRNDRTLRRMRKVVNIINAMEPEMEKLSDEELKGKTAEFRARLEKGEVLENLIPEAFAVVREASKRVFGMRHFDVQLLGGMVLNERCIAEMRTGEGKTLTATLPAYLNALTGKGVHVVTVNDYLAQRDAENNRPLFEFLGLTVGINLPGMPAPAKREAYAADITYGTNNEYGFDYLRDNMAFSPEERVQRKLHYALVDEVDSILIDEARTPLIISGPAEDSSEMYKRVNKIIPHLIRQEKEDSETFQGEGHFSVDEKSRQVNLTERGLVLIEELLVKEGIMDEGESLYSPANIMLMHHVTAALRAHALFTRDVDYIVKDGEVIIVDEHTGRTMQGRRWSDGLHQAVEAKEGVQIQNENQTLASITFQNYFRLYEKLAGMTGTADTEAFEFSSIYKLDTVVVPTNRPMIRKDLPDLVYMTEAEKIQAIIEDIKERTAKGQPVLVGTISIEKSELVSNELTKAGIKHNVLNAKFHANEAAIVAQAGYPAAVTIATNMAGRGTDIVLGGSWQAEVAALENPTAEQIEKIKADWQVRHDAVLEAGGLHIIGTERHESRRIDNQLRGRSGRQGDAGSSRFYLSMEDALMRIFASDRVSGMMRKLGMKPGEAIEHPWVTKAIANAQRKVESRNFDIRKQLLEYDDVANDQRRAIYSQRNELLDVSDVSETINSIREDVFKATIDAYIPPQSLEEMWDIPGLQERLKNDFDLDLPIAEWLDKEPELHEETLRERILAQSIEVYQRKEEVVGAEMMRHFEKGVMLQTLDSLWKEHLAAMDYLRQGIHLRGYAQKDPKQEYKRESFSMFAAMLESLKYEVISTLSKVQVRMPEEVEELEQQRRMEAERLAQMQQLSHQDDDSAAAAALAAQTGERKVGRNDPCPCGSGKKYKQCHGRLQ

Regarding `Cc1nonc1C(=O)N1CCCC(c2ncncc2-c2ccncc2)C1` (stereo unspecified), the Percent Effect is -5.71% in experiment [1]; 8% in experiment [2]; 11.1% in [3]; 2.77% in experiment [4]; -0.591% in experiment [5]; 0.699% in experiment [6]. Moreover, the Percent Effect in [7] was 3.08%; in experiment [8], -1.27%; in [9] it was 5.32%; in [10] it was 8.97%; in experiment [11] it was -4.88%.

Turning to `COc1ccccc1CC1CCCN(CCC#N)C1` (stereo unspecified), the Percent Effect is -3.04% in experiment [1]; 5.2% in [2]; -0.847% in experiment [3]; 2.02% in [4]; 3.82% in experiment [5]; 4.42% in experiment [6]. In addition, the Percent Effect in experiment [7] was -6.39%; in experiment [8], 8.44%; in [9] it was 2.86%; in experiment [10], 11.8%; in [11], -9.24%.

Take `O=C(c1ccc[nH]1)N1CCn2cc(Cn3cncn3)nc2C1`: the Percent Effect in experiment [1] was -0.971%; in experiment [2] it was 2.67%; in experiment [3], 2.39%; in [4], -2.2%; in experiment [5] it was -3.94%; in [6] it was 3.03%. Also, the Percent Effect in experiment [7] was 11.2%; in [8] it was 13.4%; in [9], 3.19%; in [10], -1.28%; in experiment [11] it was -3.1%.

As to `Cc1cc(C)n(CC2CN(Cc3nnsc3Cl)CCO2)n1` (stereo unspecified), the Percent Effect was -1.37% in experiment [1]; 21.1% in experiment [2]; 3.21% in experiment [3]; 2.78% in [4]; -2.82% in experiment [5]; -4.21% in [6]. Moreover, the Percent Effect is 14.7% in experiment [7]; -18.7% in experiment [8]; 4.41% in [9]; 17.1% in [10]; -7.75% in experiment [11].

For the compound `c1ccc(CN2CC[C@@H]3O[C@@H](COCC4CCOCC4)CC[C@@H]32)nc1`, the Percent Effect in experiment [1] was -4.64%; in experiment [2], 10.7%; in [3], 1.98%; in experiment [4], -3.4%; in experiment [5], -0.394%; in experiment [6] it was 2.1%. Moreover, the Percent Effect in experiment [7] is 12.4%; in experiment [8], -2.6%; in [9], 2.13%; in experiment [10], 8.97%; in experiment [11], -2.41%.

Take `Cc1ncc2c(n1)CN(Cc1noc(C3CC3)n1)CC2`: the Percent Effect was -6.18% in experiment [1]; 15.6% in experiment [2]; -33.1% in experiment [3]; 11.6% in [4]; 5.43% in experiment [5]; 2.85% in experiment [6]. Also, the Percent Effect in experiment [7] was 8.11%; in experiment [8], 2.58%; in experiment [9], 6.8%; in experiment [10], 19.5%; in experiment [11], -13.7%.

For the compound `Cc1nc(-c2ccccc2)n(CC(=O)N(C(C)C)C(C)C)n1`, the Percent Effect is -0.812% in experiment [1]; 18.9% in experiment [2]; -12.1% in experiment [3]; 5.09% in [4]; 3.68% in experiment [5]; -9.62% in experiment [6]. Besides, the Percent Effect in experiment [7] was 15.3%; in [8] it was 14.6%; in experiment [9] it was 9.36%; in experiment [10] it was 23.5%; in [11] it was -8.42%.

As for `COC(=O)c1cccc(OCCn2nc(-c3cccs3)oc2=O)c1`, the Percent Effect in experiment [1] was -3.91%; in experiment [2], -5.41%; in experiment [3] it was -4.63%; in [4], 7.61%; in experiment [5], -4.36%; in experiment [6] it was -3.14%. Further, the Percent Effect in experiment [7] is 1.44%; in experiment [8] it was 22.8%; in [9] it was -16.8%; in [10], -6.1%; in experiment [11], 3.23%.

For `CC(C)OCCOCc1cccc(NC(=O)NCc2ccccn2)c1`, the Percent Effect in [1] is -5.4%; in [2], 10.4%; in [3], 0.256%; in experiment [4], 12%; in experiment [5], 6.79%; in [6], -24.8%. Further, the Percent Effect was 19.3% in experiment [7]; -1.08% in experiment [8]; 2.15% in [9]; 8.64% in experiment [10]; -6.3% in experiment [11].

For `Cc1cc(NC(=O)CN2CCn3c(nnc3C(C)C)C2)no1`, the Percent Effect in experiment [1] is -2.36%; in experiment [2], 7.79%; in experiment [3], 2.84%; in experiment [4], -23.1%; in experiment [5], 2.25%; in experiment [6] it was -5.26%. Also, the Percent Effect in [7] was 16.6%; in [8] it was 25.4%; in experiment [9], 5.71%; in experiment [10], 25.9%; in [11], -21.2%.

`Cc1ccc(C)c(NC(=O)N(C)Cc2cnn(C)c2)c1`: the Percent Effect in [1] was -3.08%; in experiment [2], 21.6%; in [3] it was -1.59%; in [4] it was -5.73%; in experiment [5] it was -5.94%; in experiment [6] it was -0.401%. The Percent Effect in experiment [7] was 11.3%; in experiment [8], 20.3%; in [9], 7.39%; in [10], 16.1%; in experiment [11], -4.13%.

The record behind these values is ChEMBL document CHEMBL3988442, “University of Dundee, Small-Polar-MMV Screening Library” (2021).
